The supplement of paper PMC8728848
Shown is part of a subset that was picked to be rich in the strongest signals.

Tests used:
Assay in all cases: glycan array binding signal (z-score within array); higher = stronger binding
Details in all cases: glycan notation: IUPAC condensed, linker removed
[1] = target: Fuc(a1-2)Gal(b1-3)GalNAc(a1-3)[Fuc(a1-2)]Gal(b1-4)GlcNAc
Procedure, shortened: (§1)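 From the Consortium for Functional Glycomics database, 3228 arrays were curated, keeping only those whose protein sequence was available. Binding is given as a within-array Z-score averaged across arrays sharing a protein sequence and across linkers. Negative Z-scores can be read as non-binding.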

[2] = target: Fuc(a1-2)Gal(b1-3)GalNAc(b1-3)Gal(a1-4)Gal(b1-4)Glc
Procedure, shortened: as §1

[3] = target: Fuc(a1-2)Gal(b1-3)GlcNAc(b1-2)Man(a1-3)[Fuc(a1-2)Gal(b1-3)GlcNAc(b1-2)Man(a1-6)]Man(b1-4)GlcNAc(b1-4)[Fuc(a1-6)]GlcNAc
Procedure, shortened: as §1

[4] = target: Fuc(a1-2)Gal(b1-4)GlcNAc(b1-6)GalNAc
Procedure, shortened: as §1

Fuc(a1-2)Gal6S(b1-4)Glc = target: Fuc(a1-2)Gal6S(b1-4)Glc
Procedure, shortened: as §1

[5] = target: Fuc(a1-2)[Gal(a1-3)]Gal(b1-4)GlcNAc(b1-3)GalNAc
Procedure, shortened: as §1

[6] = target: Fuc(a1-3)[Gal(b1-4)]GlcNAc6S
Procedure, shortened: as §1

Fuc(a1-4)GlcNAc = target: Fuc(a1-4)GlcNAc
Procedure, shortened: as §1

Gal(a1-3)Gal(b1-3)GlcNAc = target: Gal(a1-3)Gal(b1-3)GlcNAc
Procedure, shortened: as §1

[7] = target: Gal(a1-3)Gal(b1-4)[Fuc(a1-3)]GlcNAc
Procedure, shortened: as §1

[8] = target: Gal(a1-3)Gal(b1-4)[Fuc(a1-3)]GlcNAc(b1-2)Man(a1-3)[Gal(a1-3)Gal(b1-4)[Fuc(a1-3)]GlcNAc(b1-2)Man(a1-6)]Man(b1-4)GlcNAc(b1-4)GlcNAc
Procedure, shortened: as §1

[9] = target: Gal(a1-3)[Gal(a1-4)]Gal(b1-4)GlcNAc
Procedure, shortened: as §1

Gal(a1-4)Gal(b1-4)Glc = target: Gal(a1-4)Gal(b1-4)Glc
Procedure, shortened: as §1

Gal(b1-3)Gal = target: Gal(b1-3)Gal
Procedure, shortened: as §1

[10] = target: Gal(b1-3)GalNAc(b1-3)Gal(a1-4)Gal(b1-4)Glc
Procedure, shortened: as §1

[11] = target: Gal(b1-3)GalNAc(b1-4)[Neu5Ac(a2-3)]Gal(b1-4)Glc
Procedure, shortened: as §1

[12] = target: Gal(b1-3)GlcNAc(b1-3)GalNAc
Procedure, shortened: as §1

[13] = target: Gal(b1-3)[Neu5Ac(a2-6)]GalNAc
Procedure, shortened: as §1

[14] = target: Gal(b1-3)[Neu5Ac(a2-6)]GlcNAc(b1-4)Gal(b1-4)Glc
Procedure, shortened: as §1

[15] = target: Gal(b1-3)[Neu5Ac(b2-6)]GalNAc
Procedure, shortened: as §1

[16] = target: Gal(b1-4)GlcNAc(b1-2)Man(a1-3)[Gal(b1-4)GlcNAc(b1-2)Man(a1-6)]Man(b1-4)GlcNAc(b1-4)GlcNAc
Procedure, shortened: as §1

[17] = target: Gal(b1-4)GlcNAc(b1-2)Man(a1-6)[GlcNAc(b1-2)Man(a1-3)]Man(b1-4)GlcNAc(b1-4)GlcNAc
Procedure, shortened: as §1

[18] = target: Gal(b1-4)GlcNAc(b1-3)Gal(b1-4)GlcNAc(b1-3)Gal(b1-4)GlcNAc(b1-3)Gal(b1-4)GlcNAc(b1-3)Gal(b1-4)GlcNAc(b1-3)Gal(b1-4)GlcNAc(b1-2)Man(a1-3)[Gal(b1-4)GlcNAc(b1-3)Gal(b1-4)GlcNAc(b1-3)Gal(b1-4)GlcNAc(b1-3)Gal(b1-4)GlcNAc(b1-3)Gal(b1-4)GlcNAc(b1-3)Gal(b1-4)GlcNAc(b1-2)Man(a1-6)]Man(b1-4)GlcNAc(b1-4)GlcNAc
Procedure, shortened: as §1

[19] = target: Gal(b1-4)GlcNAc(b1-3)[Gal(b1-4)GlcNAc(b1-6)]Gal(b1-4)GlcNAc
Procedure, shortened: as §1

[20] = target: Gal(b1-4)GlcNAc(b1-6)GalNAc
Procedure, shortened: as §1

Gal(b1-6)Gal = target: Gal(b1-6)Gal
Procedure, shortened: as §1

[21] = target: Gal3S(b1-3)[Fuc(a1-4)]GlcNAc
Procedure, shortened: as §1

Gal3S4S(b1-4)GlcNAc = target: Gal3S4S(b1-4)GlcNAc
Procedure, shortened: as §1

B1: DCIR1 (Mus musculus), Q9QZ15 (protein)
chain: MASEITYAEVKFKNESNSLHTYSESPAAPREKPIRDLRKPGSPSLLLTSLMLLLLLLAITFLVAFIIYFQKYSQLLEEKKAAKNIMHNELNCTKSVSPMEDKVWSCCPKDWRLFGSHCYLVPTVSSSASWNKSEENCSRMGAHLVVIQSQEEQDFITGILDTHAAYFIGLWDTGHRQWQWVDQTPYEESITFWHNGEPSSGNEKCATIIYRWKTGWGWNDISCSLKQKSVCQMKKINL
B1 was tested, and the “glycan array binding signal (z-score)” value [1] was 0.031, the “glycan array binding signal (z-score)” value [2] was 3.31 and the “glycan array binding signal (z-score)” value [3] was 3.05. The “glycan array binding signal (z-score)” value [4] was 3.97, the “glycan array binding signal (z-score)” value (Fuc(a1-2)Gal6S(b1-4)Glc) was 1.87 and the “glycan array binding signal (z-score)” value [5] was -0.604. For the same binder, the “glycan array binding signal (z-score)” value [6] was 1.43, the “glycan array binding signal (z-score)” value (Fuc(a1-4)GlcNAc) was -0.807 and the “glycan array binding signal (z-score)” value (Gal(a1-3)Gal(b1-3)GlcNAc) was 7.14. For the same binder, the “glycan array binding signal (z-score)” value [7] was -0.171, the “glycan array binding signal (z-score)” value [8] was 2.31 and the “glycan array binding signal (z-score)” value [9] was 3.21. For the same binder, the “glycan array binding signal (z-score)” value (Gal(a1-4)Gal(b1-4)Glc) was 0.74, the “glycan array binding signal (z-score)” value (Gal(b1-3)Gal) was -0.894 and the “glycan array binding signal (z-score)” value [10] was 0.592. The “glycan array binding signal (z-score)” value [11] was 2.65, the “glycan array binding signal (z-score)” value [12] was -0.841 and the “glycan array binding signal (z-score)” value [13] was -0.767. For the same binder, the “glycan array binding signal (z-score)” value [14] was 3.38, the “glycan array binding signal (z-score)” value [15] was -0.696 and the “glycan array binding signal (z-score)” value [16] was -0.217. The “glycan array binding signal (z-score)” value [17] was 0.904, the “glycan array binding signal (z-score)” value [18] was -0.907 and the “glycan array binding signal (z-score)” value [19] was -0.693. For the same binder, the “glycan array binding signal (z-score)” value [20] was 1.01, the “glycan array binding signal (z-score)” value (Gal(b1-6)Gal) was -0.786 and the “glycan array binding signal (z-score)” value [21] was -0.369. The “glycan array binding signal (z-score)” value (Gal3S4S(b1-4)GlcNAc) was -0.376.
